Test systems include NCI-H23 lung; NCI-H322M lung; HOP-62 NSCLC; NCI-H460 lung; HOP-92 NSCLC; NCI-H522 lung; A549/ATCC NSCLC; 786-0 renal; COLO 205 colon.
Holding throughout (test): NCI-60 one-dose screen, 48 h (100 = growth as untreated, 0 = no growth, -100 = all killed)
Conditions in all cases: 10 µM unless noted

Each structure is given as a SMILES string. The panel holds about 83,000 compounds, 20% with a hit somewhere; the sample as a whole holds those more often.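 The endpoint reported here, percent growth, reads 100 for growth as untreated, 0 for no net growth and -100 for all cells dead.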 A number with no mark means an inactive call. Active and inactive are the calls of the source. The calls were made as follows: active = growth percent below 10; inactive = the rest.

In the case of `O=[N+]([O-])c1ccc(C2CC(c3ccccc3)=Nc3ccccc3S2)cc1` (stereo not drawn), the growth was 94.4% with NCI-H23 lung; 107% with NCI-H322M lung; 112% with HOP-62 NSCLC; 101% with NCI-H460 lung; 81% in the assay with HOP-92 NSCLC; 94.6% in the assay with NCI-H522 lung. For the same compound, the growth in the assay on A549/ATCC NSCLC was 105%; in the assay on 786-0 renal, 105%; in the assay with COLO 205 colon, 118%.
With `CN(C)CC1=NC2SC=C(c3ccccc3)C2C(=O)N1CC#N` (stereo not drawn), the growth in the assay with NCI-H23 lung is 102%; in the assay on NCI-H322M lung, 89.2%; in the assay on NCI-H460 lung, 115%; in the assay on HOP-92 NSCLC it was -14.6% (active); with NCI-H522 lung, 84.5%; with A549/ATCC NSCLC, 96.3%. Further, the growth was 96.2% in the assay with 786-0 renal and 130% in the assay on COLO 205 colon.
Take `O=C(Nc1cccc2c(O)c(N=Nc3ccc(S(=O)(=O)Nc4nccs4)cc3)cc(N=Nc3ccc(S(=O)(=O)Nc4nccs4)cc3)c12)C(Cl)Cl`: the growth in the assay with NCI-H23 lung is 103%; in the assay with NCI-H322M lung, 89.7%; with HOP-62 NSCLC, 96.8%; in the assay with HOP-92 NSCLC, 24.7%; with NCI-H522 lung it was -42.5% (active); with A549/ATCC NSCLC, 92.2%. Moreover, the values for the growth with 786-0 renal and in the assay on COLO 205 colon were 103% and 99%, respectively.
For the compound `Fc1ccc(CNc2c3ccccc3nc3ccccc23)cc1F`, the growth is 35.2% with NCI-H23 lung; 39% with NCI-H322M lung; 51.3% in the assay on HOP-62 NSCLC; 14.6% in the assay with NCI-H460 lung; 37% in the assay with NCI-H522 lung; 29.1% in the assay on A549/ATCC NSCLC. Moreover, the results for the growth with 786-0 renal and with COLO 205 colon were 31.4% and 16.1%, respectively.
Turning to `COc1cc(/C=C/C(=O)c2c(C)nc3ccccc3c2C)ccc1OCCCN1CCN(C(=O)c2ccco2)CC1`, the growth in the assay with NCI-H23 lung was 58.1%; in the assay on NCI-H322M lung, 91.8%; in the assay on HOP-62 NSCLC, 91.5%; in the assay with NCI-H460 lung it was 98.2%; in the assay with HOP-92 NSCLC it was 70%; in the assay with NCI-H522 lung, 57.7%. For the same compound, the results for the growth in the assay with A549/ATCC NSCLC, in the assay on 786-0 renal and in the assay with COLO 205 colon were 79%, 85.9% and 99.1%, respectively.
As for `CCc1ccccc1-n1c(-c2ccc(Cl)cc2)cc(-c2ccc(Cl)cc2)c(C#N)c1=O`, the growth with NCI-H23 lung is 94.2%; with NCI-H322M lung, 83.7%; in the assay with HOP-62 NSCLC, 107%; in the assay with HOP-92 NSCLC, 72.4%; in the assay with NCI-H522 lung, 78.1%; in the assay with A549/ATCC NSCLC it was 94.7%. Besides, the growth in the assay with 786-0 renal was 98%; in the assay with COLO 205 colon, 89.4%.
As to `S=C(Cc1ccc2c(c1)CCCC2)N1CCOCC1`, the growth in the assay on NCI-H23 lung was 98.4%; in the assay on NCI-H322M lung it was 94.8%; in the assay with HOP-62 NSCLC, 89.8%; with NCI-H460 lung, 107%; in the assay on HOP-92 NSCLC, 121%; in the assay on NCI-H522 lung, 81.3%. In addition, the growth with A549/ATCC NSCLC is 93.2%; in the assay with 786-0 renal, 101%; in the assay on COLO 205 colon it was 106%.
In the case of `COc1ccc2c(c1)C(=O)/C(=C/c1ccc(OCC(=O)Nc3nccs3)cc1)O2`, the growth with NCI-H23 lung was 2.06% (active); in the assay on NCI-H322M lung, 127%; in the assay with HOP-62 NSCLC, 106%; in the assay on NCI-H460 lung, 90.2%; with NCI-H522 lung, -61% (active); with A549/ATCC NSCLC, 84.9%. In addition, the figures for the growth in the assay on 786-0 renal and in the assay on COLO 205 colon were -12.6% (active) and 54.9%, respectively.
Consider `COC(=O)CCC1=C(C)C2=NC1=CC1=NC(=CC3=NC(=Cc4[nH]c(/c(=C(/C)O)c4C)=C2)C(C(C)=O)=C3C)C(C)=C1CCC(=O)OC`, for which the growth in the assay on NCI-H23 lung is 99.8%; in the assay on NCI-H322M lung, 102%; in the assay on HOP-62 NSCLC, 98.8%; with NCI-H460 lung, 103%; in the assay with HOP-92 NSCLC it was 88.2%; in the assay with NCI-H522 lung, 98.8%. Besides, the growth in the assay on A549/ATCC NSCLC is 88.6%; with 786-0 renal, 105%; in the assay on COLO 205 colon, 111%.
Consider `Cc1c(C)c2c(c(C)c1OCC(=O)O)CC[C@@](C)(CCC[C@@H](C)CCC[C@@H](C)CCCC(C)C)O2`, for which the growth was -30.8% [50 µM] (active) with NCI-H23 lung; 43.3% [50 µM] in the assay with NCI-H322M lung; 2.69% [50 µM] (active) in the assay with HOP-62 NSCLC; 3.28% [50 µM] (active) in the assay on NCI-H460 lung; -56.6% [50 µM] (active) in the assay with HOP-92 NSCLC; -4.29% [50 µM] (active) with NCI-H522 lung. Besides, the results for the growth in the assay on A549/ATCC NSCLC, with 786-0 renal and in the assay with COLO 205 colon were -3.06% [50 µM] (active), -46.4% [50 µM] (active) and -10.6% [50 µM] (active), respectively.
For `O=C(CCc1nnc(CN(c2ccccc2)c2ccccc2)o1)c1nc2ccccc2[nH]1`, the growth was 85.1% in the assay with NCI-H23 lung; 84.4% in the assay with NCI-H322M lung; 89.1% in the assay on HOP-62 NSCLC; 99.6% in the assay on NCI-H460 lung; 60.6% in the assay on HOP-92 NSCLC; 73.9% with NCI-H522 lung. Moreover, the results for the growth in the assay with A549/ATCC NSCLC, with 786-0 renal and in the assay on COLO 205 colon were 94.7%, 100% and 102%, respectively.
Regarding `N=C(N)c1ccc(-c2ccc(-c3cncc4ccccc34)s2)s1`, the growth in the assay on NCI-H23 lung is -53.2% (active); with NCI-H322M lung it was -90.9% (active); with HOP-62 NSCLC, -84.8% (active); in the assay with NCI-H460 lung it was -78.6% (active); in the assay with HOP-92 NSCLC, -82.6% (active); in the assay with NCI-H522 lung, -69.6% (active). Besides, the growth in the assay with A549/ATCC NSCLC was -85.8% (active); with 786-0 renal it was -84.6% (active); in the assay on COLO 205 colon it was -78.1% (active).

For the origin of these results see PubChem BioAssay (NCI).
